Measurements published in PubChem BioAssay (NCI).
The panel holds about 83,000 compounds, 20% with a hit somewhere; the sample as a whole holds those more often.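 The endpoint reported here, percent growth, reads 100 for growth as untreated, 0 for no net growth and -100 for all cells dead.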 The source made the active and inactive calls. How the source made its calls: active means growth percent below 10; inactive means the rest.

Key:
Experiment in all cases: NCI-60 one-dose screen, 48 h (100 = growth as untreated, 0 = no growth, -100 = all killed)
Settings in all cases: 10 µM unless noted
[1] = system: SR leukemia
[2] = system: RPMI-8226 leukemia
[3] = system: OVCAR-8 ovarian
[4] = system: OVCAR-5 ovarian
[5] = system: OVCAR-4 ovarian
[6] = system: SK-OV-3 ovarian
[7] = system: IGROV1 ovarian
[8] = system: OVCAR-3 ovarian
[9] = system: NCI/ADR-RES ovarian
[10] = system: T-47D breast
[11] = system: BT-549 breast
[12] = system: MDA-MB-435 melanoma
[13] = system: SW-620 colon
[14] = system: MCF7 breast
[15] = system: HCT-116 colon
[16] = system: HCC-2998 colon
[17] = system: KM12 colon
[18] = system: HS 578T breast

Measured: growth

O=C(Nc1ccc(-n2ccc3c(NC(=O)c4ccccc4)ncnc32)cc1)c1cccc(C(F)(F)F)c1
inactive: [2] 20.1% | [3] 40.9% | [4] 62.3% | [5] 97.1% | [6] 61.2% | [7] 43.1% | [8] 54.4% | [9] 50.7% | [10] 57.8% | [11] 51.9% | [12] 38.3% | [13] 29.1% | [14] 36.4% | [15] 22.3% | [16] 59.8% | [17] 30%
active: [1] 2.8%

O=C(NCCNc1nccc(-c2c(-c3cccc(O)c3)nc3sccn23)n1)c1ccc(N2CCOCC2)c(C(F)(F)F)c1
inactive: [1] 76.1% | [2] 58.8% | [3] 72.8% | [4] 91.2% | [5] 105% | [6] 66.4% | [7] 54.3% | [8] 89.1% | [9] 95.4% | [10] 60.1% | [11] 53.8% | [12] 20.9% | [13] 111% | [14] 58.7% | [15] 60.2% | [16] 106% | [17] 77.5%

CCCC(=O)Oc1ccc(/C(=C(\C)c2ccc(Cl)cc2)c2ccc(OCCN(CC)CC)cc2)cc1
active: [1] -36.3% | [2] -49.5% | [3] -48.4% | [5] 3.08% | [6] -6.52% | [8] -64.6% | [9] -6.97% | [10] -33.1% | [12] -85.9% | [13] -80.2% | [14] -78.4% | [15] -86.7% | [16] -65.4% | [17] -44.4%
inactive: [4] 30.4% | [7] 12.5% | [11] 22.7%

c1ccc(OCC[P+](c2ccccc2)(c2ccccc2)c2ccccc2)cc1
active: [7] 8.06% | [8] -31.5% | [10] 6.07% | [12] 4.66% | [16] 5.3%
inactive: [1] 22.7% | [2] 10.9% | [3] 24.5% | [4] 43.1% | [5] 15.8% | [6] 39.5% | [9] 108% | [11] 19.6% | [13] 18.3% | [14] 20% | [15] 15.6% | [17] 14.9%

CCOC(=O)c1noc2c1CCc1cn(Cc3cc(OC)cc(OC)c3)cc1-2
inactive: [1] 91.1% | [2] 99.9% | [3] 107% | [4] 108% | [5] 113% | [6] 101% | [7] 110% | [8] 103% | [9] 97.9% | [10] 94.7% | [11] 91.5% | [12] 103% | [13] 103% | [14] 94.9% | [15] 92.3% | [16] 88.9% | [17] 100%

O=[N+]([O-])c1ccccc1NC1c2ccccc2Oc2ccccc21
inactive: [2] 69.5% | [3] 72.9% | [4] 76.8% | [5] 98.7% | [6] 76.9% | [7] 49.3% | [9] 31.4% | [10] 76.5% | [11] 54.8% | [13] 19.8% | [14] 57.1% | [15] 30.3% | [16] 66% | [17] 26.3%
active: [1] 2.25% | [8] 3.28% | [12] -47.7%

O=S1(=O)N(CCNc2nccc(-c3c(-c4cccc(O)c4)nc4sccn34)n2)CCN1Cc1ccccc1
inactive: [1] 55.4% | [2] 47.4% | [3] 48.3% | [4] 113% | [5] 110% | [6] 52.9% | [7] 51.9% | [8] 64.9% | [9] 74% | [10] 50.8% | [11] 69.9% | [12] 45.9% | [13] 74.4% | [14] 59.5% | [15] 45.9% | [16] 109% | [17] 47.6%

C=C1C(=O)O[C@H]2[C@H]1CC/C(COC(=O)c1ccccc1)=C\CC[C@@]1(C)O[C@@H]21
active: [1] -14.1% | [2] -36.4% | [3] -34.3% | [4] 2.5% | [5] 5.21% | [7] -24.9% | [8] -44.5% | [10] -18.7% | [11] -13.7% | [12] -3.73% | [13] -55.4% | [14] -30.7% | [15] -86.6%
inactive: [6] 95.4% | [9] 36.2% | [16] 83.9% | [17] 65.6%

COc1ccc(/C(Cl)=N/N=C(\Cl)c2cc(OC)c(OC)c(OC)c2)cc1OC(C)=O
inactive: [1] 77.4% | [2] 89.4% | [3] 79.9% | [4] 107% | [5] 99.4% | [6] 80% | [7] 105% | [8] 101% | [9] 89.1% | [10] 66.2% | [11] 96.1% | [12] 99.9% | [13] 93.7% | [14] 93.9% | [15] 90.5% | [16] 102% | [17] 98.2%

O=C(NCCNc1nccc(-c2c(-c3cccc(O)c3)nc3sccn23)n1)Nc1cc(C(F)(F)F)cc(C(F)(F)F)c1
active: [12] 9.9%
inactive: [1] 65.3% | [2] 45.7% | [3] 52.8% | [4] 96.5% | [5] 121% | [6] 89.3% | [7] 65.2% | [8] 82.2% | [9] 87.8% | [10] 72% | [11] 87.6% | [13] 73.5% | [14] 67.5% | [15] 66.3% | [16] 65.5% | [17] 43.1%

O=[N+]([O-])c1cccc(C2c3ccccc3Oc3ccccc32)c1
inactive: [1] 77.4% | [2] 82.2% | [3] 89.4% | [4] 90.8% | [5] 91% | [6] 84.1% | [7] 76.8% | [8] 91.7% | [9] 93.7% | [10] 86.4% | [11] 116% | [12] 98.1% | [13] 86.9% | [14] 98.7% | [15] 68.3% | [16] 91.1% | [17] 86.7%

Cc1ncc(CO)c(C(=O)O)c1O
inactive: [1] 86.8% | [2] 131% | [3] 104% | [4] 105% | [5] 103% | [6] 104% | [7] 107% | [8] 94.8% | [9] 104% | [10] 78.4% | [11] 86.6% | [12] 106% | [13] 108% | [14] 98.9% | [15] 78% | [16] 95.3% | [17] 101%

O=C(Nc1ccc(-n2ccc3c(NC(=O)c4ccccc4)nccc32)cc1)c1cccc(C(F)(F)F)c1
active: [1] -2.23% | [2] 6.14%
inactive: [3] 30.4% | [4] 52.5% | [5] 108% | [6] 36.2% | [7] 33.3% | [8] 20.9% | [9] 19.8% | [10] 58.3% | [11] 29% | [12] 11% | [13] 19.2% | [14] 24.3% | [15] 12.8% | [16] 44.2% | [17] 20.4%

COc1ccc(-c2nn(-c3ccc(NC(=O)c4cc(C(F)(F)F)cc(C(F)(F)F)c4)cc3)cc2-c2ccncc2)cc1Cl
inactive: [1] 73.6% | [2] 10.7% | [3] 68.2% | [4] 64% | [5] 90.5% | [6] 78.4% | [7] 74.7% | [8] 60.1% | [9] 63.5% | [10] 52.9% | [11] 71% | [12] 67.4% | [13] 72.1% | [14] 66.9% | [15] 42.7% | [16] 77.5% | [17] 53.2%

COc1cccc(/C=N/C(=S)NC2(C)C3CCC(C3)C2(C)C)c1O (configuration not stated)
inactive: [1] 38.4% | [2] 73.5% | [3] 85.4% | [4] 102% | [5] 45.5% | [6] 102% | [7] 64.3% | [8] 73.2% | [9] 83.7% | [10] 56.5% | [12] 89.8% | [13] 78.9% | [14] 47.8% | [15] 53.4% | [16] 108% | [17] 87.8%

O=C(NCCNc1nccc(-c2c(-c3cccc(O)c3)nc3sccn23)n1)c1ccccc1O
inactive: [1] 63.2% | [2] 11.6% | [3] 41.3% | [4] 88.7% | [5] 96.2% | [6] 60.5% | [7] 31.6% | [8] 60.2% | [9] 73.6% | [11] 45.7% | [12] 14.3% | [13] 77.9% | [14] 37% | [15] 25.9% | [16] 81% | [17] 46.7%

CC(C)(C)NCC(O)COc1c(Br)c(Br)c(Br)c2c1OC(C)(C)C2 (configuration not stated)
active: [1] -61.6% | [2] -72.8% | [3] -54.8% | [4] -73.2% | [7] -84.2% | [18] -64.8% | [9] -15.9% | [10] -26.4% | [12] -68.6% | [13] -97.5% | [14] -74.2% | [15] -26.5% | [16] -74.9% | [17] -80.7%
inactive: [5] 15.3% | [6] 92.1% | [11] 32.7%
